The test system of one assay is ABL1. Also noted: species or system human, MV4-11 + K-562 + COLO205 + SK-N-BE2 + OVCAR-8. The conditions noted are these: read-out: apparent Kd, n = 1.
Another assay concerns ABL2. Further details: species or system human, MV4-11 + K-562 + COLO205 + SK-N-BE2 + OVCAR-8. The conditions noted are these: read-out: apparent Kd, n = 1.
Another assay has as its system BCR. Further details: species or system human, MV4-11 + K-562 + COLO205 + SK-N-BE2 + OVCAR-8. As to conditions: read-out: apparent Kd, n = 1.
A further assay has as its system FYN. Also noted: species or system human, MV4-11 + K-562 + COLO205 + SK-N-BE2 + OVCAR-8. The conditions noted are these: read-out: apparent Kd, n = 1.
The next assay deals with GAK. Further details: species or system human, MV4-11 + K-562 + COLO205 + SK-N-BE2 + OVCAR-8. As to conditions: read-out: apparent Kd, n = 1.
For the next assay, the system named is HCK. Further details: species or system human, MV4-11 + K-562 + COLO205 + SK-N-BE2 + OVCAR-8. As to conditions: read-out: apparent Kd, n = 1.
The next assay has as its system PTK6. Further details: species or system human, MV4-11 + K-562 + COLO205 + SK-N-BE2 + OVCAR-8. As to conditions: read-out: apparent Kd, n = 1.
The next assay has as its system RET. Also noted: species or system human, MV4-11 + K-562 + COLO205 + SK-N-BE2 + OVCAR-8. As to conditions: read-out: apparent Kd, n = 1.
The next assay concerns RIPK2. Further details: species or system human, MV4-11 + K-562 + COLO205 + SK-N-BE2 + OVCAR-8. As to conditions: read-out: apparent Kd, n = 1.
The subject of another assay is RIPK3. Further details: species or system human, MV4-11 + K-562 + COLO205 + SK-N-BE2 + OVCAR-8. The conditions noted are these: read-out: apparent Kd, n = 1.
The test system of a further assay is AAK1. Further details: species or system human, MV4-11 + K-562 + COLO205 + SK-N-BE2 + OVCAR-8. As to conditions: read-out: apparent Kd, n = 1.
Another assay concerns CLK1. Further details: species or system human, MV4-11 + K-562 + COLO205 + SK-N-BE2 + OVCAR-8. The conditions noted are these: read-out: apparent Kd, compound concentrations: 100 nM and 1000 nM (sheet 'Samples'), n = 1.
The next assay concerns CLK4. Further details: species or system human, MV4-11 + K-562 + COLO205 + SK-N-BE2 + OVCAR-8. As to conditions: read-out: apparent Kd, compound concentrations: 100 nM and 1000 nM (sheet 'Samples'), n = 1.
The next assay concerns CSNK2A1;CSNK2A3. Also noted: species or system human, MV4-11 + K-562 + COLO205 + SK-N-BE2 + OVCAR-8. As to conditions: read-out: apparent Kd, compound concentrations: 100 nM and 1000 nM (sheet 'Samples'), n = 1.
In a further assay the test system is CSNK2A2. Further details: species or system human, MV4-11 + K-562 + COLO205 + SK-N-BE2 + OVCAR-8. As to conditions: read-out: apparent Kd, compound concentrations: 100 nM and 1000 nM (sheet 'Samples'), n = 1.
A further assay has as its target Q6ZSR9 (human, UniProt Q6ZSR9). Also noted: species or system MV4-11 + K-562 + COLO205 + SK-N-BE2 + OVCAR-8. The conditions noted are these: read-out: apparent Kd, compound concentrations: 100 nM and 1000 nM (sheet 'Samples'), n = 1.
Another assay deals with LCK. Also noted: species or system human, MV4-11 + K-562 + COLO205 + SK-N-BE2 + OVCAR-8. As to conditions: read-out: apparent Kd, n = 1.
The next assay relates to TNK1. Further details: species or system human, MV4-11 + K-562 + COLO205 + SK-N-BE2 + OVCAR-8. The conditions noted are these: read-out: apparent Kd; compound concentrations:100 nM and 1000 nM (sheet 'Samples'); n = 1.
The test system of a further assay is YES1. Also noted: species or system human, MV4-11 + K-562 + COLO205 + SK-N-BE2 + OVCAR-8. The conditions noted are these: read-out: apparent Kd, n = 1.
Where [1] appears, read: compound concentrations:100 nM and 1000 nM (sheet 'Samples').

Read-outs that look alike come from different tables or passages of the source.

Q6ZSR9, sequence (Q6ZSR9 whole entry, looked up): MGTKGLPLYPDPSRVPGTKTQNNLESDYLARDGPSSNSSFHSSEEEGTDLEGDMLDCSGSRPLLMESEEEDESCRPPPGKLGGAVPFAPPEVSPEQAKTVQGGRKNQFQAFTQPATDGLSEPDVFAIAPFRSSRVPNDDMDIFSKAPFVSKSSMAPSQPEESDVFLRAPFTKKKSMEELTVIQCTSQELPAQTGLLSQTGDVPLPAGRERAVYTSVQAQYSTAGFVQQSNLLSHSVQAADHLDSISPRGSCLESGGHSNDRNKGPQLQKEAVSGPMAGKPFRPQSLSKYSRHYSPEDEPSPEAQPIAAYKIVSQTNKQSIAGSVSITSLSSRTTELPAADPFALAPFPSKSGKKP

In the case of `Cl.Oc1cccc(Nc2ccnc3cc(-c4ccncc4)ccc23)c1` [GW494601A], the potency estimated from few doses with ABL1 (compound concentrations: 100 nM and 1000 nM (sheet 'Samples'), CATDS: 3.6017646503182399E-2) was 127 nM; in the assay on ABL2 (compound concentrations: 100 nM and 1000 nM (sheet 'Samples'), CATDS: 5.7742248446513503E-2), 32.5 nM; in the assay with BCR (compound concentrations: 100 nM and 1000 nM (sheet 'Samples'), CATDS: 9.7304657047822804E-2) it was 10.5 nM; with FYN (compound concentrations: 100 nM and 1000 nM (sheet 'Samples'), CATDS: 2.0819366263931199E-2), 1150 nM; in the assay on GAK (compound concentrations: 100 nM and 1000 nM (sheet 'Samples'), CATDS: 8.36996948680125E-2), 14.1 nM; in the assay on HCK (compound concentrations: 100 nM and 1000 nM (sheet 'Samples'), CATDS: 2.0776424104180801E-2), 1170 nM. Moreover, the potency estimated from few doses in the assay with PTK6 (compound concentrations: 100 nM and 1000 nM (sheet 'Samples'), CATDS: 1.98277031575195E-2) was 1530 nM; in the assay with RET (compound concentrations: 100 nM and 1000 nM (sheet 'Samples'), CATDS: 7.2637191041935695E-2), 19 nM; with RIPK2 (compound concentrations: 100 nM and 1000 nM (sheet 'Samples'), CATDS: 0.103970438166355), 9.31 nM; in the assay with RIPK3 (compound concentrations: 100 nM and 1000 nM (sheet 'Samples'), CATDS: 6.8751849319998101E-2), 21.5 nM.
For `COc1ccccc1CNC1=NC(=O)/C(=C/c2ccc3ncccc3c2)S1` [RO4503315-000], the potency estimated from few doses with AAK1 (compound concentrations: 100 nM and 1000 nM (sheet 'Samples'), CATDS: 7.6030940071323702E-2) is 908 nM; with CLK1 (CATDS: 0.30628277203205201), 30.8 nM; in the assay on CLK4 (CATDS: 0.47450505844259699), 14.8 nM; in the assay with CSNK2A1;CSNK2A3 (CATDS: 0.129899516900844) it was 197 nM; in the assay with CSNK2A2 (CATDS: 0.121862828094444) it was 231 nM; in the assay with Q6ZSR9 (CATDS: 7.7270195347091397E-2) it was 858 nM.
For the compound `CCN(CC)CCOc1ccc(Nc2ncc3cc(-c4c(Cl)cccc4Cl)c(=O)n(C)c3n2)cc1` [SB-601273], the potency estimated from few doses was 72.7 nM in the assay with ABL1 (setting [1]); 8.98 nM with ABL2 (setting [1]); 5.53 nM in the assay on BCR (setting [1]); 130 nM in the assay with FYN (setting [1]); 55.4 nM in the assay with GAK (setting [1]); 299 nM in the assay with HCK (setting [1]). For the same compound, the potency estimated from few doses in the assay on LCK (setting [1]) was 39 nM; in the assay with PTK6 (setting [1]) it was 224 nM; in the assay with RET (setting [1]) it was 167 nM; in the assay on RIPK2 (setting [1]), 19.4 nM; in the assay with RIPK3 (setting [1]), 765 nM; in the assay with TNK1, 631 nM. Moreover, the potency estimated from few doses in the assay with YES1 (setting [1]) is 80.1 nM.
Consider `NC(=O)c1cccc(Nc2nccc(Nc3cccc4[nH]ncc34)n2)c1` [GW782612X], for which the potency estimated from few doses was 1900 nM with ABL1 (compound concentrations: 100 nM and 1000 nM (sheet 'Samples'), CATDS: 3.3551530123454902E-2); 629 nM with ABL2 (compound concentrations: 100 nM and 1000 nM (sheet 'Samples'), CATDS: 4.6849720703519497E-2); 381 nM in the assay with BCR (compound concentrations: 100 nM and 1000 nM (sheet 'Samples'), CATDS: 5.7731069178064698E-2); 1340 nM in the assay with CLK1 (CATDS: 3.6631639688053302E-2); 951 nM in the assay with CLK4 (CATDS: 4.0513674478844103E-2); 1630 nM with CSNK2A2 (CATDS: 3.4795292983427199E-2). For the same compound, the potency estimated from few doses was 937 nM in the assay on GAK (compound concentrations: 100 nM and 1000 nM (sheet 'Samples'), CATDS: 4.0699733875589103E-2); 247 nM in the assay on RIPK2 (compound concentrations: 100 nM and 1000 nM (sheet 'Samples'), CATDS: 7.1079405795032996E-2).
Regarding `O=C1N=C(NCc2ccccc2Cl)S/C1=C\c1ccc2ncccc2c1` [RO4506917-000], the potency estimated from few doses was 696 nM in the assay on AAK1 (compound concentrations: 100 nM and 1000 nM (sheet 'Samples'), CATDS: 0.11408276718016799); 443 nM in the assay on CLK1 (CATDS: 0.13615422717459799); 307 nM with CLK4 (CATDS: 0.16237253930463899); 190 nM with CSNK2A1;CSNK2A3 (CATDS: 0.21358904197946299); 281 nM in the assay with CSNK2A2 (CATDS: 0.17001055355195799); 1190 nM with Q6ZSR9 (CATDS: 9.7347252089560202E-2).
For `O=C1N=C(NCc2ccccc2)S/C1=C\c1ccc2ncccc2c1` [RO4442080-000], the potency estimated from few doses in the assay with AAK1 (compound concentrations: 100 nM and 1000 nM (sheet 'Samples'), CATDS: 8.89289230622759E-2) was 1380 nM; with CLK1 (CATDS: 0.13842928601840401), 521 nM; with CLK4 (CATDS: 0.11834941417905), 701 nM; in the assay on CSNK2A1;CSNK2A3 (CATDS: 0.15313565978355501) it was 438 nM; in the assay with CSNK2A2 (CATDS: 0.175887275734743) it was 351 nM; with Q6ZSR9 (CATDS: 0.110093670656788) it was 815 nM.
`Nc1nc(-c2ccc3c(N)n[nH]c3c2)cc(N2CCCCC2)n1` [GSK2228768A]: the potency estimated from few doses in the assay with AAK1 (setting [1]) is 749 nM.
For `Cc1cccc(Nc2nc(NCCN)ncc2C(N)=O)c1` [GSK1292139B], the potency estimated from few doses in the assay on AAK1 (compound concentrations: 100 nM and 1000 nM (sheet 'Samples'), CATDS: 0.21003536001632001) was 164 nM; with Q6ZSR9 (CATDS: 0.320838512301937), 88 nM.
On to `O=C1N=C(N[C@@H](CO)c2ccccc2)S/C1=C\c1ccc2ncccc2c1` [RO4554340-000], for which the potency estimated from few doses in the assay on AAK1 (compound concentrations: 100 nM and 1000 nM (sheet 'Samples'), CATDS: 0.158998542924943) is 1190 nM; with CLK1 (CATDS: 0.44812709075051699), 156 nM; in the assay with CLK4 (CATDS: 0.232280366030543), 478 nM; with Q6ZSR9 (CATDS: 0.16133585717123999), 1140 nM.
As to `Cc1ccc(O)cc1Nc1ccnc2cc(-c3ccc(CN4CCCCC4)o3)ccc12` [GW557777X], the potency estimated from few doses in the assay on ABL1 (compound concentrations: 100 nM and 1000 nM (sheet 'Samples'), CATDS: 4.3692235612931E-2) is 8.34 nM; in the assay on ABL2 (compound concentrations: 100 nM and 1000 nM (sheet 'Samples'), CATDS: 6.7746368355333403E-2), 2.92 nM; in the assay with BCR (compound concentrations: 100 nM and 1000 nM (sheet 'Samples'), CATDS: 0.10189444124387), 1.17 nM; with FYN (compound concentrations: 100 nM and 1000 nM (sheet 'Samples'), CATDS: 2.5035707525361502E-2), 44.5 nM; in the assay with GAK (compound concentrations: 100 nM and 1000 nM (sheet 'Samples'), CATDS: 5.9852273314458602E-2), 3.88 nM; with HCK (compound concentrations: 100 nM and 1000 nM (sheet 'Samples'), CATDS: 2.2990890088698399E-2) it was 60.9 nM. Moreover, the potency estimated from few doses in the assay with LCK (compound concentrations: 100 nM and 1000 nM (sheet 'Samples'), CATDS: 1.5741185519971699E-2) is 353 nM; with PTK6 (compound concentrations: 100 nM and 1000 nM (sheet 'Samples'), CATDS: 2.4564391165164502E-2), 47.6 nM; in the assay on RET (compound concentrations: 100 nM and 1000 nM (sheet 'Samples'), CATDS: 4.4477848245190701E-2) it was 7.97 nM; with RIPK2 (compound concentrations: 100 nM and 1000 nM (sheet 'Samples'), CATDS: 5.5536056615070897E-2) it was 4.62 nM; in the assay on RIPK3 (compound concentrations: 100 nM and 1000 nM (sheet 'Samples'), CATDS: 1.48381507951055E-2) it was 508 nM; with YES1 (compound concentrations: 100 nM and 1000 nM (sheet 'Samples'), CATDS: 2.43288733372133E-2), 49.3 nM.

(Values after paper PMC11062922 (Nature Chemical Biology, 2023).)
